Screening data: PubChem BioAssay, National Center for Advancing Translational Sciences (NCATS)
ALDH1A1 inh – inhibitors of human aldehyde dehydrogenase 1A1. Purified ALDH1A1, NADH fluorescence, propionaldehyde substrate. hit rate 7.3% among 220,000. P00352. Potency, µM (top dose mostly 75.3 µM), without a hit: top-dose activity, negative = inhibition, hits mostly inhibitors;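 note: potency is the fitted concentration of half-maximal effect; plate controls were no enzyme wells and a reference inhibitor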
Target sequence (P00352 whole entry, looked up): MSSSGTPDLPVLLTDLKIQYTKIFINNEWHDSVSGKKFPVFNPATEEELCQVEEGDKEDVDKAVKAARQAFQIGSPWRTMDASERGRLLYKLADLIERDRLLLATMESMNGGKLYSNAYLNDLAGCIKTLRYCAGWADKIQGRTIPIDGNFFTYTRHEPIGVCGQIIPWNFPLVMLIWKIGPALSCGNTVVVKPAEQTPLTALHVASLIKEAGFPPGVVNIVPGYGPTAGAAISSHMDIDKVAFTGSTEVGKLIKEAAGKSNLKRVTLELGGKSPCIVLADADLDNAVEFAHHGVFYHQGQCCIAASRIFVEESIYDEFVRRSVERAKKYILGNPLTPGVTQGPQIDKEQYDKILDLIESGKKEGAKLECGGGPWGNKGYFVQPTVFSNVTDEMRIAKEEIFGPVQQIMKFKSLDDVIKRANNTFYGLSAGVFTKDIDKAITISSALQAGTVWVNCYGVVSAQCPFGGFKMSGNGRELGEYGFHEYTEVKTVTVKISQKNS
Lamin A splicing – changes lamin A minigene splicing in HeLa cells. HeLa LMNA splicing GFP/RFP minigene ratio, 48 h. Potency, µM (highest dose often 46.1 µM), inactives show at the highest dose ratio change, negative = inhibition, hits mostly inhibitors. hit rate 0.01% among 200,000. AID 1487; active = well fitted inhibition curve with a large enough effect in the signal ratio, with a control signal flat, not every such curve was filed as active; inconclusive = small, poorly fitted or top-dose-only effect, or effect the other way, or a change in a side signal; the % refers to the signal ratio; note: potency is the fitted concentration of half-maximal effect
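Read-out is the ratio of GFP to DsRed2 object intensity, acquired by 488 nm laser-scanning cytometry on HeLa lamin A-EGFP minigene reporter cells. Compound incubation 48 hrs at 37 °C in Opti-MEM with 2% FBS; DMSO 0.5% final.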
HPGD inh – blocks human HPGD enzyme activity | purified HPGD, NADH fluorescence kinetic, PGE2 substrate | hit rate 4.3% among 150,000 | Potency, µM, without a hit: at the highest dose activity change, negative = inhibition, actives largely listed as inhibitors; note: potency is the fitted concentration of half-maximal effect
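NADH formation kinetics: reaction with 30 uM PGE2 and 1 mM NAD+ (final), 20 nM enzyme, Tris-HCl pH 8 with Tween 20, after 15 min compound preincubation at room temperature. Fluorescence change, last versus first of five reads.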
PNC inhibitor – blocks assembly of the perinucleolar compartment. activity change (PNC), negative = inhibition, % at 10 µM. hit rate 3.1% among 140,000. PC3M PTB-GFP, PNC prevalence imaging, 16 h; hits give low values;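 active = readout at or below -70, meaning at least 70% loss of cells showing the perinucleolar compartment, a nuclear body marking cancer cells; inconclusive = readout between -30 and a set limit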;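 note: plate controls were DMSO wells for no effect and camptothecin positive control wells for full effect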
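Compounds are pinned in duplicate onto adhered PC3M cells stably expressing GFP-tagged PTB and incubated 16 h at 37 C. Cells are then fixed, nuclei stained with Hoechst, and PNC-positive cells counted.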
KinaseGlo FLuc – counter-screen: inhibitors of Kinase-Glo firefly luciferase; Q27757; Kinase-Glo luciferase, ATP luminescence, 8 min; Potency, µM (top dose mostly 38.3 µM), for inactives: at the top dose activity change, negative = inhibition, actives largely listed as inhibitors; hit rate 0.28% among 200,000; AID 1379; active = well fitted inhibition curve with a large enough effect; inconclusive = small, poorly fitted or top-dose-only effect; note: potency is the fitted concentration of half-maximal effect; nearly all actives have a fitted effect of over 60% in size
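Luminescence was the read-out, taken after 8-minute incubation at ambient temperature. Luciferase turned over luciferin with 10 uM ATP in imidazole pH 7.2 buffer containing KCl, MgCl2, Tween 20 and BSA.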
Starred values were filed as active, the others as inactive; ? = inconclusive; . = not tested or not shown; [ ] = dose if it differs, or a comment. The list is not random: actives were taken first. Their share in the collection is about 10%. Unless noted, calls come from the whole dose curve; as a rule, active = well fitted inhibition curve with a large enough effect (not every such curve was filed as active); inconclusive = small, poorly fitted or top-dose-only effect, or another doubt; inactive = no such curve, though single readings can be large or run the other way. Unless noted, % is set by controls: 0 for no effect and ±100 for the full control effect.

SMILES | ALDH1A1 inh | Lamin A splicing | HPGD inh | PNC inhibitor | KinaseGlo FLuc
C=CCC1(O)C=CCC2C3C4C(OC(C)(C)C)C2C1C34 (centres undefined) | 16.1%[13.5 µM] | . | . | . | .
Cc1cccc(NC(=O)CSc2nc(NS(=O)(=O)c3ccccc3)cc(=O)[nH]2)c1 | 28.2µM* | . | . | . | 0.0%
Cc1cc(S(=O)(=O)Nc2nc(CN3CCOCC3)nc3sc4c(c23)CCCC4)ccc1F | 14.1µM* | -4.9% | -7.9% | 53.4 | -3.4%
O=C(/C=C/Nc1ccc(Br)cc1F)c1ccccc1 | ? | ? | -7.4% | -18.4 | 10µM*
C=C1OC(CO)(n2cnc3c(N)ncnc32)C(O)C1O (centres undefined) | -2.1% | . | -7.8% | . | 0.8%[39.9 µM]
CCC/C=C(\CCC)C(NS(=O)(=O)c1ccc(Cl)cc1)c1ccccc1 (centres undefined) | -3.1% | . | -8.1% | . | -2.4%
COC(=O)N1C(C)=Cc2ccccc2C1C/C(C)=C/C(C)=O (centres undefined) | 10.1% | -11.9%[9.22 µM] | -7.7% | . | 1.3%
COc1ccc(C(Nc2ccccn2)c2oc(CO)cc(=O)c2O)cc1 (centres undefined) | ? | -3.8% | ? | 6.0 | -4.2%
CCOC(=O)c1c(NC(=O)CSc2nncs2)sc(C)c1C | -7.5% | 10.3% | 0.4% | -0.6 | 0.4%
CCN1C(=O)[C@H]2[C@H]3[C@H](O)[C@H](O)C/C(=N/OC[C@@H](O)COCc4ccco4)[C@H]3CC[C@@H]2C1=O | 11.9%[13.5 µM] | . | . | . | .
C[Si](C)(C)Cl | 22.4µM* | . | -6.5% | . | .
CCOc1ccc(C(CC(=O)O)NC(=O)c2cccs2)cc1 (centres undefined) | 4.7% | ? | -14.4% | 8.4 | 2.4%
COc1ccc(Cl)cc1NC(=S)NNC(=O)c1cccnc1 | -15.2% | . | . | . | .
O=C(OC(C(=O)NC1CCCC1)c1cccnc1)C1=Cc2ccccc2OC1 (centres undefined) | ? | -1.3% | -8.0% | 44.9 | 0.7%
O=C(O)c1ccc2c(c1)C(=O)N(c1cccc(C(=O)/C=C/c3ccccc3)c1)C2=O | 0.708µM* | ? | . | . | -3.2%
COc1ccccc1NC(=S)NCCc1ccc(S(N)(=O)=O)cc1 | ? | . | . | . | 3.2%
O=C(CSc1ccc2ccccc2c1)NCCc1ccc(O)c(O)c1 | 25.1µM* | -26.4%[46 µM] | . | . | 1.0%
O=C(Nc1ccc(Cc2ccncc2)cc1)c1cccc([N+](=O)[O-])c1 | 7.0% | ? | 1.41µM* | -17.0 | -0.7%
Cc1cccc(-c2nc3nc(C)cc(NCc4ccccc4Cl)n3n2)c1 | . | 0.8%[46 µM] | . | . | .
C/C=C(\C)CN1CCN(c2cccc(C)c2C)CC1 | 0.9% | 0.1% | ? | 30.0 | 2.2%
COc1ccc(C2/C(=C(/O)c3ccc(C)cc3)C(=O)C(=O)N2C)cc1 (centres undefined) | -0.4% | -10.0% | -11.3% | -10.9 | 1.7%
CC(C)C[C@H](NC(=O)C1OC1C(=O)O)C(=O)NCCCCN=C(N)N (some centres undefined) | -3.8% | ? | -5.7% | . | -9.3%
Cc1cc(-c2ccccc2)c(C#N)c(SCC(N)=O)n1 | 12.6µM* | 10.3% | -13.0% | 12.6 | -5.7%
CC(C)C(=O)NCCc1c[nH]c2ccccc12 | 0.2% | 13.0% | -24.6% | -123.8* | -3.4%
O=C(OC1Cc2c(O)cc(O)cc2OC1c1cc(O)c(O)c(O)c1-c1c(C2Oc3cc(O)cc(O)c3CC2OC(=O)c2cc(O)c(O)c(O)c2)cc(O)c(O)c1O)c1cc(O)c(O)c(O)c1 (centres undefined) | -0.6% | -5.0% | 22.4µM* | . | -2.5%
SMILES | ALDH1A1 inh | Lamin A splicing | HPGD inh | PNC inhibitor | KinaseGlo FLuc
CC(C)NS(=O)(=O)c1ccc(CCC(=O)Nc2ccc3c(c2)OCO3)cc1 | 0.398µM* | -12.1% | -12.3% | ? | -0.9%
Nc1ccc(Sc2ccc([N+](=O)[O-])cc2)cc1 | -7.4% | . | . | . | 1.9%
CCOc1cc(CNS(=O)(=O)c2ccc3c(c2)CC(=O)N3C)cc(OCC)c1OCC | . | 8.3%[46 µM] | . | . | .
Cc1cc2ccccc2n1CCNC(=O)C(C)Oc1ccccc1 (centres undefined) | ? | -6.7% | -14.5% | -108.4* | -0.5%
COc1ccc(/C=N/NC(=O)CSc2n[nH]c(=O)[nH]c2=O)cc1 | -15.0% | -5.9% | 20µM* | 3.6 | 4.6%
CC(C)(C)c1ccc(S(=O)(=O)NNC(=O)C2CCN(Cc3cccc(F)c3)CC2)cc1 | 2.24µM* | . | . | . | 0.3%
COC(=O)[C@@]1(Cc2ccc(OC)cc2)[C@H]2c3cc(C(=O)N(C)C)n(Cc4ccc(Cl)c(C(F)(F)F)c4)c3C[C@H]2CN1C(=O)c1ccccc1 | -8.7% | . | -8.9% | . | 0.8%
